Reference: PubChem BioAssay
Several values for one entry are separate records, joined by “and”; a condition that tells them apart may be missing. Equal entries are not always repeated. Activity calls are given as the source filed them.

Legend:
[1] = tested on: PRMT1 (protein arginine N-methyltransferase 1); assay: small molecules binding arginine methyltransferase PRMT1 – biochemical, small-molecule microarray, 635 nm fluorescence, primary screen (AID 1088); details: higher = more signal;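 further: binding of Prmt1 protein to compounds spotted on small-molecule microarray slides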
[2] = growth effects on S. cerevisiae YJM789 – YJM789 clinical isolate, OD600, 24 h, basal, primary screen (AID 1089); details: higher = more signal, called active from +8 up or from −8 down;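 further: growth of clinical yeast isolate S. cerevisiae YJM 789 seeded 1000 cells per well; test concentration not given here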
[3] = S. pombe growth modifiers, basal conditions – strain 972, OD600, 24 h, no modulator, primary screen (AID 1090);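 further: basal condition with compound alone and no growth modifier present; test concentration not given here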; details: S. pombe 972 growth, higher = more signal, called active from +8 up or from −8 down
[4] = budding yeast growth modifiers under rapamycin – strain BY4716, OD600, 96 h, primary screen (AID 1091); further: test concentration not given here; details: S. cerevisiae BY4716 + rapamycin, higher = more signal, called active from +8 up or from −8 down
[5] = biological target: Torsin-1A-interacting protein 2 (Homo sapiens) (UniProt Q8NFQ8); assay: small molecules binding lysate-expressed LULL1 – cell lysate, human LULL1 lysate, 635/667 nm fluorescence, primary screen (AID 1092); details: small-molecule microarray, hLULL1 lysate binding, 635 nm fluorescence; higher = more signal;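 further: probe is lysate of COS7 cells overexpressing human LULL1; score merges per-feature 667 nm fluorescence with signal-to-noise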
[6] = optical density change of DRC41 E. coli – strain DRC41, OD650, 24 h, E. coli filamentation project, primary screen (AID 1093);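 further: MC1000 strain lacking acrAB efflux and sulA so SOS filamentation is blocked; test concentration not given here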; details: E. coli DRC41 growth, higher = more signal, called active from +8 up or from −8 down
[7] = probe aLefty2 binding to arrayed compounds – biochemical, biotinylated probe, 635/667 nm fluorescence, primary screen (AID 1094); details: small-molecule microarray, higher = more signal;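 further: score merges spot fluorescence near 667 nm with spot signal-to-noise ratio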
[8] = tested on: Noggin (protein binding on small-molecule microarray); assay: small molecules binding Noggin protein – biochemical, 635/667 nm fluorescence, primary screen (AID 1095); details: 635 nm fluorescence, higher = more signal;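 further: score merges 667 nm feature fluorescence with signal to noise over triplicate slides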
[9] = biological target: Neurogenic locus notch homolog protein 3 (Homo sapiens) (UniProt Q9UM47); assay: small molecules binding NOTCH3 protein – biochemical, 635/667 nm fluorescence, primary screen (AID 1096); details: small-molecule microarray, 635 nm fluorescence, higher = more signal
[10] = probe aEGFR binding to arrayed compounds – biochemical, biotinylated probe, 635/667 nm fluorescence, primary screen (AID 1097); details: small-molecule microarray, higher = more signal;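 further: probe is a biotinylated anti-EGFR antibody binding compounds printed on slides; score combines fluorescence near 667 nm and signal to noise of each spot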
[11] = tested on: Plasmodium falciparum Sir2 (PF13_0152, Sir2A); assay: Plasmodium falciparum Sir2A binding compounds – biochemical, small-molecule microarray, 635 nm fluorescence, primary screen (AID 1098); details: fluorescence 635 nm, higher = more signal;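 further: score merges spot fluorescence intensity with its signal-to-noise ratio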
[12] = probe aDKK1 binding to arrayed compounds – biochemical, biotinylated probe, 635/667 nm fluorescence, primary screen (AID 1099); details: small-molecule microarray, higher = more signal;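 further: score merges 667nm spot fluorescence with signal to noise across triplicate slides; reference of the scale not given here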
[13] = probe aCHRDL2 binding to arrayed compounds – biochemical, biotinylated probe, 635/667 nm fluorescence, primary screen (AID 1100); details: small-molecule microarray, higher = more signal
[14] = change in splice reporter luminescence, either direction, cell-based, HEK293, spliceosome inhibition project, primary screen (AID 1101); details: HEK293 splicing luciferase reporter, 24 h, higher = more signal, called active from +8 up or from −8 down;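 further: HEK293 cells carrying a splicing-competent luciferase reporter gene; test concentration not given here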
[15] = biological target: Fibroblast growth factor 10 (Homo sapiens) (UniProt O15520); assay: compounds binding fibroblast growth factor 10 – biochemical, small-molecule microarray, 635 nm fluorescence, primary screen (AID 1102); details: FGF10 binding, fluorescence 635 nm, higher = more signal
[16] = tested on: glycogen synthase kinase-3 (GSK3A per assay name; protocol says GSK3B); assay: compounds binding glycogen synthase kinase-3 – biochemical, small-molecule microarray, 635 nm fluorescence, GSK3A, primary screen (AID 1103); details: fluorescence 635 nm, higher = more signal; further: the record names both GSK3A and GSK3B
[17] = biological target: Epidermal growth factor receptor (Homo sapiens) (UniProt P00533); assay: compounds binding epidermal growth factor receptor – biochemical, small-molecule microarray, 635 nm fluorescence, primary screen (AID 1104); details: EGFR binding, higher = more signal;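 further: score merges 667 nm emission intensity with spot signal to noise over triplicate slides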
[18] = biological target: Follistatin-related protein 3 (Homo sapiens) (UniProt O95633); assay: compounds binding follistatin-related protein 3 – biochemical, small-molecule microarray, 635 nm fluorescence, primary screen (AID 1105); details: FSTL3 binding, higher = more signal;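 further: score merges emission near 667 nm and signal to noise per printed spot across three slides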
[19] = biological target: Dickkopf-related protein 1 (Homo sapiens) (UniProt O94907); assay: small molecules binding DKK1 protein – biochemical, small-molecule microarray, 635 nm fluorescence scan, primary screen (AID 1106); details: higher = more signal;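 further: score merges emission near 667 nm with signal to noise over three replicate slides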
[20] = tested on: Inhibin beta A chain (activin A); assay: small molecules binding activin A – biochemical, small-molecule microarray, 635 nm fluorescence scan, primary screen (AID 1107); details: INHBA, higher = more signal;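 further: mouse activin A protein probed at 4.33 µg/mL on printed slides; score merges bound-protein fluorescence near 667 nm with spot signal-to-noise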

Sequence of Torsin-1A-interacting protein 2 (Homo sapiens) (Q8NFQ8 whole entry, looked up): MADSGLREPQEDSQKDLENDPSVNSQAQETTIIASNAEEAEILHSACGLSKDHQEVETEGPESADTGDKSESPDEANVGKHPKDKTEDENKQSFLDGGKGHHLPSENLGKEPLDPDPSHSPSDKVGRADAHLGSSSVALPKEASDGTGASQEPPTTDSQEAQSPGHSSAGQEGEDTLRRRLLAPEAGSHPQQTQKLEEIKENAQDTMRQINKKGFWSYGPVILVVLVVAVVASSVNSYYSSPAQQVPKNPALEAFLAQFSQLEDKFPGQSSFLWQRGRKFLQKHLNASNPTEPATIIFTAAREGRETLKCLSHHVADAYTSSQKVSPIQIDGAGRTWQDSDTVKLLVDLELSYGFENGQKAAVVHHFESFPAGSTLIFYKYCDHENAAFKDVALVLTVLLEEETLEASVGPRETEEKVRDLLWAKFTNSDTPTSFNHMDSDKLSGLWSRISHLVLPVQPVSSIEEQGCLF
Sequence of Neurogenic locus notch homolog protein 3 (Homo sapiens) (Q9UM47 whole entry, looked up): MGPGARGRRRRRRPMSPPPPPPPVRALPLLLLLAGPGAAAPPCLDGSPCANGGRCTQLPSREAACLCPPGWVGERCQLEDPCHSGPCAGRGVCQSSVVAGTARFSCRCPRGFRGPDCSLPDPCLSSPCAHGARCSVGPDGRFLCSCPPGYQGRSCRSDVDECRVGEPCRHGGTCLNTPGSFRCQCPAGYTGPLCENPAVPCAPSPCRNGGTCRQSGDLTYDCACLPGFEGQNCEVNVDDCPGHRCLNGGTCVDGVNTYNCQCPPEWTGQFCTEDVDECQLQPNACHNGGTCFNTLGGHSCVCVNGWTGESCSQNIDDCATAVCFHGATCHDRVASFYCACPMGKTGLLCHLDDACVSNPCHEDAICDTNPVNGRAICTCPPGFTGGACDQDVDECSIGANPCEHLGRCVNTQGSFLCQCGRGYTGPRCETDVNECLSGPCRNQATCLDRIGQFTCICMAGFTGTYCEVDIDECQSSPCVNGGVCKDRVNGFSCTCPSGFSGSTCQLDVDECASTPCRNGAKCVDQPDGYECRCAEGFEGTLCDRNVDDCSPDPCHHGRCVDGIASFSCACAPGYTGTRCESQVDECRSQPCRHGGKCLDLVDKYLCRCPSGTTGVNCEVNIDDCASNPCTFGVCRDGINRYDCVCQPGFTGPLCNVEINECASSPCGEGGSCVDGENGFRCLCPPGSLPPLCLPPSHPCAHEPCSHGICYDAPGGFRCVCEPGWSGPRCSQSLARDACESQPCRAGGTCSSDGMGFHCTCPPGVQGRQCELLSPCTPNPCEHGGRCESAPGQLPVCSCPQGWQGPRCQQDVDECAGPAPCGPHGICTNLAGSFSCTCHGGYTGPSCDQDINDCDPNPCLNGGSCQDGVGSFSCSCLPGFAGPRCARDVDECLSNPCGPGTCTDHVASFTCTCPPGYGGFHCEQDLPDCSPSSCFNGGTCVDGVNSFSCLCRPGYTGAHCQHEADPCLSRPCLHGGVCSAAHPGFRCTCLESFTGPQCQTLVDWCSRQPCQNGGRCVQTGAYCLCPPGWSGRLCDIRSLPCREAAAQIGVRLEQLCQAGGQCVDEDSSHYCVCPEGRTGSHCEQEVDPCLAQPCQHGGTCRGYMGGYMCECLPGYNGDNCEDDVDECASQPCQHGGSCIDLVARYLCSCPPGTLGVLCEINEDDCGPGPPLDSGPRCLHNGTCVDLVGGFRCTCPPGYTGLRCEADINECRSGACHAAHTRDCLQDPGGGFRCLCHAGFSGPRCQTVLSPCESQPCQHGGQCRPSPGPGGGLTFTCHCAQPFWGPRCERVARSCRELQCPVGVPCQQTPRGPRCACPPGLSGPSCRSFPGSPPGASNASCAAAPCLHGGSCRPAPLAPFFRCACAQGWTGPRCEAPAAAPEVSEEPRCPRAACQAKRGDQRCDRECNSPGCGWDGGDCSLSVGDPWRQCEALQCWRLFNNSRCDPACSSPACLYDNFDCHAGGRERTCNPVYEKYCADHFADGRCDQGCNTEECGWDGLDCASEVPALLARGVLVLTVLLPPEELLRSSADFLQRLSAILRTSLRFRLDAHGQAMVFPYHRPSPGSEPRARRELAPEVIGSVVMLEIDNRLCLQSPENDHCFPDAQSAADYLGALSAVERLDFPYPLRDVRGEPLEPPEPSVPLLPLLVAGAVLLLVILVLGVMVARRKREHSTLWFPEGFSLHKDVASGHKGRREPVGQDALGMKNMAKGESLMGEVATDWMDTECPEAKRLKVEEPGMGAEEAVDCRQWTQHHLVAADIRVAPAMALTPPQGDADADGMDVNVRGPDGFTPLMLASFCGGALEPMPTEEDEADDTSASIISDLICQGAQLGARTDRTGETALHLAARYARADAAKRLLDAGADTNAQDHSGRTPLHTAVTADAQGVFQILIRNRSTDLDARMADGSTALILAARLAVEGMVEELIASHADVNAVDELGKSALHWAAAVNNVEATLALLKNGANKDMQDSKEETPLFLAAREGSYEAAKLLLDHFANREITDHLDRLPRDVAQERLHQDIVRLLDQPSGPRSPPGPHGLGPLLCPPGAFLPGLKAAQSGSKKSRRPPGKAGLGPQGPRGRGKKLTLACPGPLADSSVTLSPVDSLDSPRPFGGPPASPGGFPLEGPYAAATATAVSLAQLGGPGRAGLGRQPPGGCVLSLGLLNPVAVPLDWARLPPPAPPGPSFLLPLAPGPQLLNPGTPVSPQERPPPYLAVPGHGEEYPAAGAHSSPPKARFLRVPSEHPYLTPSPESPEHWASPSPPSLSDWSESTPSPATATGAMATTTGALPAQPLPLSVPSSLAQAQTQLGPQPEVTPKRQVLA
Sequence of Dickkopf-related protein 1 (Homo sapiens) (O94907 whole entry, looked up): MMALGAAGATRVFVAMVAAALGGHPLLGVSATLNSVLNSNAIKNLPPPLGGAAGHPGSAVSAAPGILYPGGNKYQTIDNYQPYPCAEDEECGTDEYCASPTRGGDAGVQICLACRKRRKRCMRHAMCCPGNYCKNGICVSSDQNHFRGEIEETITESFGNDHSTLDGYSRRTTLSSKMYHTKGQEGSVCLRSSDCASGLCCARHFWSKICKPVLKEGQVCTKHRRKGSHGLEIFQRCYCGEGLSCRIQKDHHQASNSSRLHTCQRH
Sequence of Fibroblast growth factor 10 (Homo sapiens) (O15520 whole entry, looked up): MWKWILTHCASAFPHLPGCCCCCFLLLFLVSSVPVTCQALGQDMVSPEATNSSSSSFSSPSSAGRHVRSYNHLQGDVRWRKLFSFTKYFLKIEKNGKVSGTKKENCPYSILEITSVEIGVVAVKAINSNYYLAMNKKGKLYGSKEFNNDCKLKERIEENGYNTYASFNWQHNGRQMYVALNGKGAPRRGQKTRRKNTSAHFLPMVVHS
Sequence of Epidermal growth factor receptor (Homo sapiens) (P00533 whole entry, looked up): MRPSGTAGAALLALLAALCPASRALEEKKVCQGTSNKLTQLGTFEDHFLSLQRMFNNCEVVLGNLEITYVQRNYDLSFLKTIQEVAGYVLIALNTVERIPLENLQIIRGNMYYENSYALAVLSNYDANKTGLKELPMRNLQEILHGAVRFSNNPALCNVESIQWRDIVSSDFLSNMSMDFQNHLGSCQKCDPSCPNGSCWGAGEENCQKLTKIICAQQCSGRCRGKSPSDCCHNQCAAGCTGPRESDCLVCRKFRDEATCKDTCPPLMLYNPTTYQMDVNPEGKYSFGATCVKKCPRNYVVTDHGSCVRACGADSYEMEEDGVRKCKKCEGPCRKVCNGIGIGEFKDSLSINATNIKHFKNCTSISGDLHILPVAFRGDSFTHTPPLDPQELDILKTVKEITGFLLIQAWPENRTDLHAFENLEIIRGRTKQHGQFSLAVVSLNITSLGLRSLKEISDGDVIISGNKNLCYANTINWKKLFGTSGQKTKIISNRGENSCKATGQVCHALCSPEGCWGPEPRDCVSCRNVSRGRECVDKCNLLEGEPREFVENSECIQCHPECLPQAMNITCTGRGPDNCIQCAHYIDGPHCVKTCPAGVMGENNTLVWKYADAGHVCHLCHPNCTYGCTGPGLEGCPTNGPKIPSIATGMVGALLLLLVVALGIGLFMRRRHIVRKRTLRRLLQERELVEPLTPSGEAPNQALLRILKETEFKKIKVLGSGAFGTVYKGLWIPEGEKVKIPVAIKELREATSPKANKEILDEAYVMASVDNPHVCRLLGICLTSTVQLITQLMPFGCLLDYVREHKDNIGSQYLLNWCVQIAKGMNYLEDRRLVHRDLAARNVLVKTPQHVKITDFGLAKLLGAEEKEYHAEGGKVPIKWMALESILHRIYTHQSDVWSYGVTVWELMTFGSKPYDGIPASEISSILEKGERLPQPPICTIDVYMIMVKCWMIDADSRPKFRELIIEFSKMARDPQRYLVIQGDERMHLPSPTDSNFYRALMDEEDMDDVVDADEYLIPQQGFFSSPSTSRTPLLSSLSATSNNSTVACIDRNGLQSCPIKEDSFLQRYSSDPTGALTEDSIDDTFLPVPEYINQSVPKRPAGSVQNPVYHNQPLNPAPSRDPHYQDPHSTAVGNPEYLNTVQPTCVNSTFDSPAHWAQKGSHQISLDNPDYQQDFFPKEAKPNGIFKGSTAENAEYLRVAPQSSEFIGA
Sequence of Follistatin-related protein 3 (Homo sapiens) (O95633 whole entry, looked up): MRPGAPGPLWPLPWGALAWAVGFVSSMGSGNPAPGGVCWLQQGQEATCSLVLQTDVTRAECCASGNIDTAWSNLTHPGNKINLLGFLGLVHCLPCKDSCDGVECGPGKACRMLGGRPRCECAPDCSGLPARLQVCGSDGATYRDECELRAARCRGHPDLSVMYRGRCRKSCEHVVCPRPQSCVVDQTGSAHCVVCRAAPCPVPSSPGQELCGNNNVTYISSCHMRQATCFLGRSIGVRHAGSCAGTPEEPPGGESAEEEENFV

Compound: C=CCN(Cc1ccccc1)C(=O)C1N(CCCCCCO)C(=O)C2C(C(=O)O)C3C=CC21O3 (stereo not given)
- composite z-score [1]: -0.487 and -1.4
- z-score [2]: 0.101 (inactive) and -1.39 (inactive)
- z-score [3]: 0.624 (inactive) and -0.642 (inactive)
- z-score [4]: -0.889 (inactive) and -1.51 (inactive)
- composite z-score [5]: 1.83 and 1.79
- z-score [6]: -0.142 (inactive) and 1.19 (inactive)
- composite z-score [7]: -0.0265 and 0.0515
- composite z-score [8]: -1.9 and -1.38
- composite z-score [9]: -1.59 and -0.439
- composite z-score [10]: -0.322 and -0.246
- composite z-score [11]: 0.751 and 0.912
- composite z-score [12]: -0.0659 and -0.197
- composite z-score [13]: 0.991 and 0.926
- z-score [14]: -0.679 (inactive) and -1.35 (inactive)
- composite z-score [15]: -1.02 and -2.08
- composite z-score [16]: -0.973 and -1.08
- composite z-score [17]: -1.7 and -1.71
- composite z-score [18]: -1.49 and -1.67
- composite z-score [19]: -1.79 and -4
- composite z-score [20]: -1.29 and -2.29

Compound: O=C1[C@H]2[C@H]3[C@H](O)[C@H](O)CC(=NOCc4ccccc4)[C@H]3CC[C@H]2C(=O)N1Cc1ccccc1
- composite z-score [1]: -1
- z-score [2]: -2.04 (inactive)
- z-score [3]: -2.07 (inactive)
- z-score [4]: -1.04 (inactive)
- composite z-score [5]: -0.336
- z-score [6]: 0.582 (inactive)
- composite z-score [7]: -0.234
- composite z-score [8]: 0.439
- composite z-score [9]: 0.273
- composite z-score [10]: -0.126
- composite z-score [11]: 0.424
- composite z-score [12]: -0.276
- composite z-score [13]: -0.476
- z-score [14]: -2.42 (inactive)
- composite z-score [15]: 0.185
- composite z-score [16]: -0.601
- composite z-score [17]: 0.486
- composite z-score [18]: 0.606
- composite z-score [19]: 0.737
- composite z-score [20]: -0.201

Compound: O=C1C[C@]2(c3ccc([N+](=O)[O-])cc3)C(=O)N(Cc3ccccc3)c3cc(CO)ccc3[C@H]2N1C1CCCCC1
- composite z-score [1]: 1.33 and 0.39
- z-score [2]: -0.754 (inactive) and -0.363 (inactive)
- z-score [3]: 0.31 (inactive) and -0.838 (inactive)
- z-score [4]: -1.02 (inactive) and 3.78 (inactive)
- composite z-score [5]: 2.21 and 1.14
- z-score [6]: 0.245 (inactive) and 0.545 (inactive)
- composite z-score [7]: -0.21 and 0.668
- composite z-score [8]: 0.469 and 0.225
- composite z-score [9]: 0.219 and 0.161
- composite z-score [10]: -0.0828 and 0.805
- composite z-score [11]: -0.179 and 0.678
- composite z-score [12]: -0.153 and 1.26
- composite z-score [13]: -0.0948 and 0.78
- z-score [14]: 0.0261 (inactive) and -0.478 (inactive)
- composite z-score [15]: -0.225 and 0.994
- composite z-score [16]: 1.11 and -0.148
- composite z-score [17]: 0.079 and 0.291
- composite z-score [18]: 0.413 and -0.017
- composite z-score [19]: -0.0921 and 0.434
- composite z-score [20]: 0.4 and 0.359

Compound: CC(C)C(=O)N[C@@H]1CCCN1C(=O)C=Cc1ccccc1
- composite z-score [1]: 0.731
- z-score [2]: -0.91 (inactive)
- z-score [3]: -0.0986 (inactive)
- z-score [4]: -0.307 (inactive)
- composite z-score [5]: 0.783
- z-score [6]: 1.03 (inactive)
- composite z-score [7]: -0.14
- composite z-score [8]: 0.783
- composite z-score [9]: 0.786
- composite z-score [10]: 0.0289
- composite z-score [11]: 0.98
- composite z-score [12]: -0.311
- composite z-score [13]: -0.469
- z-score [14]: 0.655 (inactive)
- composite z-score [15]: 0.419
- composite z-score [16]: 0.883
- composite z-score [17]: 0.432
- composite z-score [18]: 0.709
- composite z-score [19]: 0.47
- composite z-score [20]: -0.172

Compound: C=C[C@H](C)[C@@H](O)c1ccc(OCCO)cc1
- composite z-score [1]: -0.269 and 0.62
- z-score [2]: -0.766 (inactive) and 0.227 (inactive)
- z-score [3]: -0.467 (inactive) and -0.537 (inactive)
- z-score [4]: -0.647 (inactive) and 0.024 (inactive)
- composite z-score [5]: -0.982 and 0.448
- z-score [6]: 0.158 (inactive) and -0.18 (inactive)
- composite z-score [7]: -0.184 and -0.0816
- composite z-score [8]: -0.565 and -0.187
- composite z-score [9]: -0.956 and -0.773
- composite z-score [10]: -0.403 and -0.216
- composite z-score [11]: 1.19 and -0.0088
- composite z-score [12]: 0.892 and -0.0695
- composite z-score [13]: 0.689 and 0.639
- z-score [14]: -0.636 (inactive) and -0.215 (inactive)
- composite z-score [15]: -1.09 and -0.675
- composite z-score [16]: -0.914 and -0.622
- composite z-score [17]: -1.51 and -0.966
- composite z-score [18]: -1.35 and -0.796
- composite z-score [19]: -1.05 and -0.262
- composite z-score [20]: -1.03 and -0.831

Compound: C=C[C@@H](C)[C@@H](O)c1ccc(OCCO)cc1
- composite z-score [1]: -0.851 and 0.0376
- z-score [2]: 0.0436 (inactive) and -2.75 (inactive)
- z-score [3]: 0.162 (inactive) and -0.815 (inactive)
- z-score [4]: -0.607 (inactive) and 0.262 (inactive)
- composite z-score [5]: -1.11 and -0.508
- z-score [6]: -0.0921 (inactive) and 1.12 (inactive)
- composite z-score [7]: 0.0893 and 0.2
- composite z-score [8]: -1.72 and -1.7
- composite z-score [9]: -0.574 and -0.377
- composite z-score [10]: -0.397 and -0.374
- composite z-score [11]: 0.886 and 1.38
- composite z-score [12]: -0.265 and -0.238
- composite z-score [13]: 1.09 and 0.349
- z-score [14]: 0.26 (inactive) and -1.46 (inactive)
- composite z-score [15]: -1.75 and -1.12
- composite z-score [16]: -0.736 and -0.659
- composite z-score [17]: -2.13 and -2.11
- composite z-score [18]: -1.25 and -1.05
- composite z-score [19]: -2.51 and -1.8
- composite z-score [20]: -3.81 and -0.988

Compound: C=C[C@@H](C)[C@H](O)c1ccc(O)c2ccccc12
- composite z-score [1]: 0.849 and -0.813
- z-score [2]: -0.647 (inactive) and -0.84 (inactive)
- z-score [3]: -7.96 (inactive) and -7.6 (inactive)
- z-score [4]: 3.63 (inactive) and 2.2 (inactive)
- composite z-score [5]: 1.26 and 0.149
- z-score [6]: 1.32 (inactive) and 0.1 (inactive)
- composite z-score [7]: -0.254 and -0.233
- composite z-score [8]: 0.753 and -0.896
- composite z-score [9]: -0.0801 and -1.72
- composite z-score [10]: -0.244 and -0.399
- composite z-score [11]: 1.09 and 0.905
- composite z-score [12]: -0.493 and -0.379
- composite z-score [13]: -0.289 and 0.255
- z-score [14]: 0.126 (inactive) and 0.292 (inactive)
- composite z-score [15]: -0.309 and -0.862
- composite z-score [16]: -0.347 and -0.958
- composite z-score [17]: 0.617 and -0.987
- composite z-score [18]: 0.294 and -0.579
- composite z-score [19]: 0.481 and -0.33
- composite z-score [20]: 1.53 and 1.13

Compound: COC(=O)c1c2oc(c1C(=O)OC)C(=O)N[C@@H](Cc1ccccc1)Cn1cc(nn1)C1(CCCCC1)NC(=O)N[C@H](CO)CC2
- composite z-score [1]: 1.43 and 0.951
- z-score [2]: 0.168 (inactive) and 0.611 (inactive)
- z-score [3]: -0.79 (inactive) and -0.186 (inactive)
- z-score [4]: -0.427 (inactive) and -0.2 (inactive)
- composite z-score [5]: 2.52 and 0.978
- z-score [6]: 2.09 (inactive) and 1.21 (inactive)
- composite z-score [7]: 0.558 and 0.72
- composite z-score [8]: 1.57 and 0.416
- composite z-score [9]: 0.971 and 0.57
- composite z-score [10]: 0.0408 and -0.0697
- composite z-score [11]: 0.582 and 0.45
- composite z-score [12]: 0.407 and -0.327
- composite z-score [13]: -0.287 and -0.366
- z-score [14]: -0.55 (inactive) and -1.56 (inactive)
- composite z-score [15]: 1.16 and 0.505
- composite z-score [16]: 0.86 and 0.41
- composite z-score [17]: 0.158 and 0.198
- composite z-score [18]: 0.794 and 0.388
- composite z-score [19]: 0.749 and 0.194
- composite z-score [20]: 0.728 and -0.0236
